ERAP1 HTS inh: ERAP1 (human) enzyme inhibition; 0.15% of 340,000 active; Q9NZ08; inhibition, % at 10.7 µM; recombinant ERAP1, Leu-AMC fluorescence, 60 min;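 active = mean replicate inhibition of at least 30%, or all replicates individually reaching that 30% level; inactive = mean below 30% and not every replicate reaching it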;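 note: 0% = neutral control wells and 100% = L-leucinethiol positive control wells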
FGF22 binding-1: binders of recombinant human FGF22 by thermal shift. Q9HCT0. SYPRO orange fluorescence; percent of sucrose octasulfate shift, DMSO zero. activity (Tm shift, normalised), % at 9.99 µM. 1.5% of 340,000 active. AID 651658;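 active = mean Tm shift, scaled 0 neutral to 100 positive control, at about 1.3% or above, every replicate too, limit read from the data; inconclusive = no clear call, values can overlap the other calls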
RAD52 anneal inh: RAD52 (human) annealing inhibition; P43351; recombinant RAD52 DNA annealing, FRET fluorescence; inhibition, % at 18.7 µM; 0.46% of 360,000 active; AID 651710;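 active = every replicate showing at least 50% inhibition; inconclusive = mean inhibition at least 50% but not in every replicate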
DENV2 CPE rescue: protects cells from dengue virus 2 cytopathic effect. 1.7% of 350,000 active. CPE inhibition, % at 9.99 µM. DENV2-infected cells, cytopathic effect rescue, plate reader; in the data active = CPE inhibition above about 20%, passing the limit was not always enough; inconclusive = no clear call, values can overlap the other calls; tested in BHK-21 cells;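 note: 0% = median of neutral control wells and 100% = median of positive control wells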
AF4-AF9 inh: MLL-AF4/AF9 protein interaction inhibition; AID 651704; 0.47% of 350,000 active; inhibition, % at 10 µM; AlphaScreen, biotin-AF4 peptide binding to FLAG-AF9;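 active = every replicate reaching a set inhibition limit, whatever the replicate mean, cut at about 25% in these data; inconclusive = mean inhibition reaches that limit but some replicates miss it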;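 note: 0% = plate neutral control median and 100% = total signal loss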
Target sequence (P42568 whole entry, looked up): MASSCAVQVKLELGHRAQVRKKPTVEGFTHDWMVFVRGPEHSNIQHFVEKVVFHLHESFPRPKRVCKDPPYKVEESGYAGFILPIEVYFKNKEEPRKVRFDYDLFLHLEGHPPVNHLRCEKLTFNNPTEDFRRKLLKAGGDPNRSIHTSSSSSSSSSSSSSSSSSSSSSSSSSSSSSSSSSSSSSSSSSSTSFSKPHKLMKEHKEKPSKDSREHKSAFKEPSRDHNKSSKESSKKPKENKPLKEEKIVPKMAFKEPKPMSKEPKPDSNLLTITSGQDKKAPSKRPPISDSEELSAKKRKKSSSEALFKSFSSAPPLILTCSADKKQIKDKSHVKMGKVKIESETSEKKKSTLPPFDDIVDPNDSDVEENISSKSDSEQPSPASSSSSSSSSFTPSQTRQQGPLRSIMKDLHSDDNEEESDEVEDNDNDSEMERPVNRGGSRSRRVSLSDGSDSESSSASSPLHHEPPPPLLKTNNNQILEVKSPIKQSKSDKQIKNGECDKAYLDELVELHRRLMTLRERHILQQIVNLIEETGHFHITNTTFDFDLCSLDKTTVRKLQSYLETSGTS
FGF22 binding-2: FGF22 (human) binding in thermal shift. thermal shift activity, °C (ΔTm) at 38 µM. 2% of 1,000 active. recombinant FGF22 thermal shift, SYPRO orange fluorescence. shares compounds with FGF22 binding-1. AID 720646;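 active = fitted rise in melting shift crosses a set limit at or below the top valid dose tested; inconclusive = flat fit at mid-level activity, or a poor quality fit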
FGF22 TSA DP: FGF22 (human) binding by thermal shift; shares compounds with FGF22 binding-1; Thermal shift assay, SYPRO orange, melting temperature shift; Tm shift (activity), % at 38 µM; 50 tested, under 10 active;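 active = compounds whose fitted dose curve of melting temperature shift rises past a set threshold within the tested doses; inconclusive = flat curve at moderate activity, or poor curve fit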
TSA no protein: compound-only SYPRO artifact for FGF22 binders; AC50, µM (doses to about 38 µM); compound-only SYPRO orange thermal shift counter-screen, no protein; 2% of 1,000 active; shares compounds with FGF22 binding-1;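 active = rising signal whose fitted curve reaches the 0.54 level within the top valid dose, showing a melting point, actives reach about 13 µM in these data; inactive = the rest, including activity in the opposite direction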; note: value is where the raw curve crosses a fixed level and not half-maximal
* marks the source's active call; other numbers are inactive results; i = inactive; u = inconclusive; x = no result given; [ ] = another dose, or the depositor's remark. Only some compounds are listed: those with a hit (about 4% of all), similar ones and a draw of the others.

SMILES | ERAP1 HTS inh | FGF22 binding-1 | RAD52 anneal inh | DENV2 CPE rescue | AF4-AF9 inh | FGF22 binding-2 | TSA no protein | others
O=C(Cn1[nH]c(=O)c2ccccc2c1=O)Nc1cccnc1 | 4 | 2.2* | -4 | 17 | 0 | 0.082 | i
Cc1ccc(S(=O)(=O)N[C@H]2C=C[C@@H](CC(=O)N3CCc4ccccc4C3)O[C@@H]2CO)cc1 | -1 | 1.3* | -8 | -8 | -2 | -0.004 | i
COc1cccc(CN2CC3(CN(C(C)=O)C3)c3c(n(C)c4cc(OC)ccc34)[C@@H]2CO)c1 | 0 | 0 | -51 | 1 | 1 | x | x
O=C(Nc1ccc2c(c1)OCO2)c1ccc(NC2CC2)c([N+](=O)[O-])c1 | 2 | 1.6* | -15 | -4 | 2 | 0.6 | i
C[C@H](CO)N1C[C@H](C)[C@H](CN(C)Cc2ccc(C(F)(F)F)cc2)Oc2c(NC(=O)c3ccncc3)cccc2C1=O | 1 | 1 | 10 | 3 | -2 | x | x
CCC(=O)N1[C@H](CO)[C@@H](c2ccc(-c3ccc(C#N)cc3)cc2)C12CN(C(C)=O)C2 | 2 | 0 | -10 | -9 | -2 | x | x
C[C@@H]1CN([C@@H](C)CO)S(=O)(=O)c2ccc(-c3cccc(F)c3)cc2O[C@H]1CN(C)C(=O)C1CC1 | x | x | x | -7 | -2 | x | x
Cc1ccc(S(=O)(=O)Nc2ccc3c(c2)C(=O)N([C@@H](C)CO)C[C@H](C)[C@@H](CN(C)CC2CCCCC2)O3)cc1 | -2 | 1.5* | 5 | -8 | -2 | 0.15[42 µM] | i
COc1ccc2c3c([nH]c2c1)[C@H](CO)N(Cc1ccncc1)CC31CCN(C(=O)CN(C)C)CC1 | -2 | 0 | -31 | -1 | -1 | x | x
CCc1nnc(NS(=O)(=O)c2ccc(NC(=O)c3ccc(Br)cc3)cc2)s1 | 0 | 1.6* | -10 | -7 | 0 | 0.019 | i
CNC[C@H]1Oc2ccc(NC(=O)Nc3ccccc3)cc2C(=O)N([C@H](C)CO)C[C@@H]1C | -1 | 0 | -17 | 7 | -2 | x | x
Cc1ccc(-c2n[nH]c(=S)n2/N=C/c2c(C)[nH]n(-c3ccccc3)c2=O)cc1 | 0 | 2.7* | -24 | 11 | -1 | -0.001 | i
O=C(C[C@@H]1CC[C@H]2[C@@H](COC[C@@H](O)CN2C(=O)c2ccccc2F)O1)NCc1ccccc1 | 0 | 1.8* | 9 | u | -1 | 0.033[42 µM] | i
O=C(Nc1ccn(CCCN2CCN(c3ccccc3)CC2)c(=O)n1)OCc1ccccc1 | 7 | 0 | 3 | 8 | 7 | x | x
CCc1cc(-c2n[nH]c(C)c2-c2ccc3c(c2)OCCO3)c(O)cc1O | x | x | x | x | x | x | x | FGF22 TSA DP=0
Cc1ccc(S(=O)(=O)Nc2ccc3c(c2)C(=O)N([C@@H](C)CO)C[C@H](C)[C@@H](CN(C)Cc2ccc(C(F)(F)F)cc2)OCCCC[C@@H](C)O3)cc1 | -2 | 0 | -33 | -25 | 3 | x | x
COc1ccc(NC(=O)Nc2cccc3c2O[C@@H](CN(C)C)[C@@H](C)CN([C@@H](C)CO)C3=O)cc1 | 0 | 0 | -2 | 0 | 0 | x | x
COCC(=O)N1CC2(CN(Cc3cccnc3)C2)c2c(n(C)c3cc(OC)ccc23)[C@H]1CO | -4 | 0 | -5 | 9 | 1 | x | x
CC(C)NC(=O)Nc1ccc2c(c1)C(=O)N([C@@H](C)CO)C[C@H](C)[C@@H](CN(C)C(=O)c1ccccc1)OCCCC[C@H](C)O2 | -5 | 0 | 3 | -3 | -12 | x | x
O=S1(=O)N=C(N(Cc2cccs2)c2ccc(O)cc2)c2ccccc21 | 5 | 1.4* | 1 | 4 | 2 | x | i | FGF22 TSA DP=0
Cc1cc(C(=O)Nc2cccc3c2O[C@@H](CN(C)C(=O)NC2CCCCC2)[C@@H](C)CN([C@H](C)CO)C3=O)n(C)n1 | 1 | 32* | -5 | 16 | -2 | 0.009 | i
CCOc1ccc(-c2nnc3ccc(SCC(=O)Nc4nc5ccc(C)cc5s4)nn23)cc1 | 0 | -1 | 2 | 5 | -1 | x | x
COc1cccc(-c2ccc3c(c2)[C@H]2[C@H](CCN2C(=O)c2cccc(F)c2)[C@H](CO)N3)c1 | -1 | 1 | -2 | -5 | -6 | x | x
CCCN(C)C[C@H]1Oc2cc(C#Cc3cccnc3)ccc2S(=O)(=O)N([C@H](C)CO)C[C@@H]1C | 1 | 1.3* | -2 | 5 | 1 | 0.002 | i
CCc1cc(-c2[nH]ncc2-c2ccc3c(c2)OCCO3)c(O)cc1O | x | x | x | x | x | x | x | FGF22 TSA DP=0
O=C(O)CCN(Cc1ccccc1)S(=O)(=O)c1ccccc1Cl | 1 | 2.9* | -11 | -3 | -1 | -0.16 | i
